Data reported in PubChem BioAssay (NCI).
This is part of a sample that, as a whole, favours compounds with a hit. Of some 83,000 tested, about 20% had one in any assay.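 Results are percent growth after 48 hours of single-concentration exposure. 100 means growth as in untreated cells, lower positive values show inhibition; negative values down to -100 show cell death.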 Activity calls are given as the source filed them. How the source made its calls: active means growth percent below 10; inactive means the rest.

Tests used:
Assay in all cases: NCI-60 one-dose screen, 48 h (100 = growth as untreated, 0 = no growth, -100 = all killed)
Conditions in all cases: 10 µM
NCI-H460 lung = tested on: NCI-H460 lung
HOP-92 NSCLC = tested on: HOP-92 NSCLC
RXF 393 renal = tested on: RXF 393 renal
SK-MEL-5 melanoma = tested on: SK-MEL-5 melanoma
CCRF-CEM leukemia = tested on: CCRF-CEM leukemia
NCI/ADR-RES ovarian = tested on: NCI/ADR-RES ovarian
T-47D breast = tested on: T-47D breast
BT-549 breast = tested on: BT-549 breast
MDA-MB-435 melanoma = tested on: MDA-MB-435 melanoma
SW-620 colon = tested on: SW-620 colon
HCT-116 colon = tested on: HCT-116 colon
HCC-2998 colon = tested on: HCC-2998 colon
KM12 colon = tested on: KM12 colon
SR leukemia = tested on: SR leukemia
MCF7 breast = tested on: MCF7 breast
SNB-19 CNS = tested on: SNB-19 CNS
ACHN renal = tested on: ACHN renal
OVCAR-4 ovarian = tested on: OVCAR-4 ovarian

Measured: growth

COc1cc(-c2nc3ccc(C)cc3[nH]2)ccc1OCc1nnc(-c2ccccc2Br)o1
active: RXF 393 renal 1.93%
inactive: NCI-H460 lung 72.8% | HOP-92 NSCLC 84.3% | SK-MEL-5 melanoma 41.1% | CCRF-CEM leukemia 19.4% | NCI/ADR-RES ovarian 75% | T-47D breast 28% | BT-549 breast 55.7% | MDA-MB-435 melanoma 85.4% | SW-620 colon 91.9% | HCT-116 colon 61% | HCC-2998 colon 77.2% | KM12 colon 65.9%

COc1ccc(C(=O)COc2ccc(NC(=O)Nc3ccccc3)cc2)cc1
inactive: NCI-H460 lung 76.6% | RXF 393 renal 82.8% | SK-MEL-5 melanoma 94.3% | CCRF-CEM leukemia 91% | SR leukemia 80.6% | NCI/ADR-RES ovarian 86.4% | T-47D breast 65.6% | BT-549 breast 76.2% | MDA-MB-435 melanoma 89.4% | SW-620 colon 101% | MCF7 breast 67.2% | HCC-2998 colon 105% | KM12 colon 91.6%

COc1ccc(Cn2cc(C#N)c(N)c2C(C)=O)c(OC)c1
inactive: HOP-92 NSCLC 85.7% | RXF 393 renal 107% | SNB-19 CNS 105% | SK-MEL-5 melanoma 99.1% | ACHN renal 101% | CCRF-CEM leukemia 105% | SR leukemia 106% | OVCAR-4 ovarian 110% | NCI/ADR-RES ovarian 102% | T-47D breast 106% | BT-549 breast 107% | MDA-MB-435 melanoma 108% | SW-620 colon 106% | MCF7 breast 101% | HCC-2998 colon 106% | KM12 colon 106%

O=C(CN1CCN(c2ncnc3c2cnn3-c2ccccc2)CC1)Nc1ccc(Cl)cc1
active: SK-MEL-5 melanoma 0.35% | ACHN renal -80.7%
inactive: NCI-H460 lung 53.3% | HOP-92 NSCLC 69.8% | RXF 393 renal 74.4% | CCRF-CEM leukemia 51.9% | SR leukemia 36.9% | OVCAR-4 ovarian 44.5% | NCI/ADR-RES ovarian 48% | T-47D breast 26.7% | BT-549 breast 39.1% | MDA-MB-435 melanoma 47% | SW-620 colon 78.4% | HCT-116 colon 51.8% | HCC-2998 colon 55.8% | KM12 colon 53.1%

COc1cccc(C(=O)CSc2nc(-c3ccc(OCc4ccccc4)c(OC)c3)c(C#N)c(=O)[nH]2)c1
inactive: NCI-H460 lung 106% | RXF 393 renal 93% | SK-MEL-5 melanoma 98.5% | CCRF-CEM leukemia 101% | SR leukemia 93.9% | NCI/ADR-RES ovarian 96.9% | T-47D breast 90.7% | BT-549 breast 102% | MDA-MB-435 melanoma 95.7% | SW-620 colon 102% | MCF7 breast 91.3% | HCC-2998 colon 111% | KM12 colon 104%
